The source of these data is PubChem BioAssay (NCATS).

Inconclusive results are not listed. A call without a number means that no potency is given here. Activity calls are given as the source filed them. The call rests on the fitted dose curve; in most records, active means well fitted inhibition curve with a large enough effect; inconclusive means small, poorly fitted or top-dose-only effect; inactive means flat fitted curve, though single readings scatter.

The assay in a line: Drug repurposing screens with cells derived from glioblastoma tumor samples (AID 1345199). Further: nearly all actives have a fitted effect of over 40% in size. The settings on record: GBM patient neurospheres viability, ATP luminescence, 48 h; Potency: tumour line A; series mostly up to 45.9 µM; activity, negative = cell killing: at the top concentration. Here is the method:
CD133+ cells were isolated from GBM patient biopsies and cultured as neurospheres. Neurospheres from four patients were used to screen the NCATS pharmaceutical collection (NPC) library of approved drugs and bioactive compounds. […] The neurospheres were incubated with drugs for 48 hours in 1536-well format, then assayed with an ATP content cell viability assay. […] These hits were cherry picked to confirm activity in the four original GBM lines screened plus three other slower growing GMB lines (unable to yield enough cells for a full primary screen). Variable activities of the confirmed primary hits in the different GBM patient lines were observed. The patient line 206 responded to the greatest number of compounds and line 923 responded to the least amount of active compounds.
`CN(C)CCO`: the Potency entry was “inactive”.
Take `C[C@]12CCC(=O)C[C@@H]1CC[C@@H]1[C@@H]2CC[C@@]2(C)[C@H]1CC[C@]2(C)O`: the Potency result is “inactive”.
For the compound `COC(=O)c1ccccc1C(=O)OC`, the Potency result was “inactive”.
Still for that read-out and setting: with `CCOC(=O)C1(c2ccccc2)CCCN(C)CC1` (configuration not stated) the entry was “inactive”; with `CN[C@]1(c2ccccc2Cl)CCCCC1=O`, “inactive”; with `Clc1ccc([C@@H]2C[C@H]3CC[C@@H]2N3)cn1`, “inactive”.
On to `C=CCC1([C@@H](C)CCC)C(=O)NC(=O)NC1=O`, for which the “activity, negative = cell killing” value is -17% [at 91.6 µM, tumour line B] (inactive).
In the case of `CNC(C)CC1CCCCC1` (configuration not stated), the Potency entry is “inactive”.
As for `OCCN(CCO)CCO`, the Potency entry was “inactive”.
Turning to `CCN(CC)/[N+]([O-])=N/O`, the Potency result was “inactive”.
On to `C[C@@H](N)C(=O)c1ccccc1`, for which the Potency entry was “inactive”.
Regarding `COc1cc(C[C@H](C)N)c(OC)cc1C`, the Potency entry was “inactive”.
The same measure, in the same setting: then `O=P1(N(CCCl)CCCl)NC(OO)CCO1` (configuration not stated), with “inactive”.
Take `CCOc1cc(C=O)ccc1O`: the Potency entry is “inactive”.
With `CCCCNC(C)(C)[P+](=O)O`, the Potency entry was “inactive”.
On to `CNC(C)Cc1ccccc1` (configuration not stated), for which the Potency result is “inactive”.
In the case of `CCOP(=S)(OCC)SCSc1ccc(Cl)cc1`, the Potency entry was “inactive”.
For `C1CN(P2(N3CC3)=NP(N3CC3)(N3CC3)=NP(N3CC3)(N3CC3)=N2)CCO1` (configuration not stated), the Potency result was “inactive”.
Consider `CC(N)Cc1ccc2c(c1)OCO2` (configuration not stated), for which the Potency entry is “inactive”.
Consider `C/C=C(\CC)C(=O)NC(N)=O`, for which the Potency entry is “inactive”.
For the compound `COC(=O)[C@H]1[C@@H](OC(=O)c2ccccc2)C[C@@H]2CC[C@H]1N2C`, the Potency result was “inactive”.
As to `O=Cc1ccccc1`, the Potency entry was “inactive”.
Take `CN[C@@]1(c2ccccc2Cl)CCCCC1=O`: the Potency entry was “inactive”.
As for `O=C1CN=C(c2ccccc2)c2cc(Cl)ccc2N1`, the Potency entry was “inactive”.
For `Oc1ccc2c3c1O[C@H]1[C@@H](O)C=C[C@H]4[C@H](C2)NCC[C@@]341`, the Potency entry was “inactive”.
For the compound `COc1ccc(OC)c(C[C@H](C)N)c1`, the “activity, negative = cell killing” value is -14% [at 108 µM, tumour line B] (inactive).
For `C[C@]12CC[C@H]3[C@@H](CCC4=CC(=O)CC[C@@]43C)[C@@H]1CC[C@H]2O`, the “activity, negative = cell killing” value was -14.5% (inactive).
Consider `O=C(O)CCCO`, for which the Potency entry is “inactive”.
As to `CC(=O)[C@@]1(O)CC[C@H]2[C@@H]3CCC4=CC(=O)CC[C@]4(C)C3(F)[C@@H](O)C[C@@]21C` (some centres not stated), the Potency result was “inactive”.
Consider `c1ccc2c(c1)Sc1ccccc1N2C[C@@H]1CN2CCC1CC2`, for which the Potency entry is “inactive”.
`C[N+](C)(C)CC(=O)[O-]`: the Potency result is “inactive”.
For the compound `C[C@@H]1[C@H]2Cc3ccc(O)cc3[C@]1(C)CCN2C`, the “activity, negative = cell killing” value is -11.1% [at 194 µM, tumour line B] (inactive).
